The record followed here is PubChem BioAssay (NCI).

SMILES strings stand for the structures. Compounds without any hit were thinned out: in the full panel of roughly 83,000, 20% have a hit.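 The test compound was applied at a single concentration to cells in 96-well plates for 48 hours, and percent growth was recorded.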 A number with no mark means an inactive call. Calls of active or inactive are those of the source. Rule for the calls: active = growth percent below 10; inactive = the rest.

This experiment concerns HL-60(TB) leukemia. Description: NCI-60 one-dose screen, 48 h (100 = growth as untreated, 0 = no growth, -100 = all killed). The following applies: 10 µM unless noted.
As to `COc1cccc(NCc2nnc(Nc3ccc(Cl)cc3)c3ccccc23)c1`, the growth is -27.1% (active).

With `Cc1nn(-c2ccc(F)cc2)c2ncnc(Nc3ccc(NC(=O)Nc4ccc(Cl)c(C(F)(F)F)c4)cc3)c12`, the growth is 13.2%.

On to `C#CC[C@@H]1C[C@]2(C)[C@H]3CC[C@@H]4[C@H]5C(C(=C)C)CC[C@]5(C(=O)NCCCCN)CC[C@@]4(C)[C@]3(C)CC[C@H]2C(C)(C)[C@H]1OC(C)=O` (stereo not given in full), for which the growth was -38.3% (active).

Take `Nc1ccccc1NC(=O)c1ccc(CN2CCC/C(=C\c3cccc(Cl)c3)C2=O)cc1`: the growth was -24.5% (active).

In the case of `CCCCCc1ccc(S(=O)(=O)Nc2ccc3nc(N)oc3c2)cc1`, the growth was 28.9%.

With `CCNC(=O)Oc1ccc(/C(=C(/CC)Cc2ccccc2)c2ccc(OCCN3CCCC3)cc2)cc1`, the growth was 69.2%.

As to `CCc1ccc2c(c1)N(CCO)C1=C(C(=O)OC1)C2c1cc(OC)c(OC)c(OC)c1` (stereo not given), the growth is -26.4% (active).

As to `O=C(N/N=C/c1ccccc1O)C(=O)Nc1ccc(F)cc1`, the growth was 29.6%.

As to `N#Cc1nc(-c2ccc(F)cc2)oc1S(=O)(=O)N1CCOCC1`, the growth is 16%.

As to `O=C(c1ccccc1O)N1CCCC1`, the growth is 91.8%.

Turning to `Nc1c(C(=O)Nc2ccccn2)sc2nc3c(cc12)C(O)CCC3` (stereo not given), the growth was 9.6% (active).

With `Cc1ccc(S(=O)(=O)c2c(COC(=O)c3cccc(C)c3)c(-c3ccccc3)nn2C)cc1`, the growth is 30.2%.

Turning to `Cc1ccc(-c2nc3nc(-c4ccc(Cl)cc4)nc(N4CCCNCC4)c3o2)cc1`, the growth was -67.6% (active).

On to `CCCCOC(=O)c1cccc([N+](=O)[O-])c1`, for which the growth was 142%.

As for `O=C(O)c1ccnc(Br)c1`, the growth is 96.5%.

`CC(=O)c1ccc(-n2c(-c3cc(-c4ccsc4)n[nH]3)n[nH]c2=S)cc1`: the growth is 112%.

Consider `CC(C)C[C@H](NC(=O)[C@H](Cc1cccc2ccccc12)NS(=O)(=O)c1cccc2cccnc12)B(O)O`, for which the growth was -17.2% (active).

Take `CC(C)c1ccc(C(=O)Nc2sc3cc(O)ccc3c2C#N)cc1`: the growth is -6.25% (active).

Take `OC(c1cc(C(F)(F)F)nc2c(C(F)(F)F)cccc12)C1CCCCN1` (stereo not given): the growth was 50.3%.

For `C#Cc1c(I)n(C2OC(CO[Si](C)(C)C(C)(C)C)C3OC(C)(C)OC32)c(=O)[nH]c1=O` (stereo not given), the growth was 20.1%.

In the case of `c1ccc([P+](c2ccccc2)(c2ccccc2)c2ccc3c4ccc([P+](c5ccccc5)(c5ccccc5)c5ccccc5)c5cccc(c6cccc2c63)c54)cc1`, the growth was 11.2%.

On to `N#CC(C#N)N=Nc1ccc(Cl)cc1`, for which the growth was -26.8% (active).

As for `COc1ccc(CNC(=O)c2c(C)n([O-])c3ccc(OC)cc3[n+]2=O)cc1`, the growth is 92.5%.

As to `N=C1c2nc3n(c2C(=O)c2nc4n(c21)CCCC4)CCCC3`, the growth was 96.3%.

Turning to `C=C(C)[C@@H]1CC[C@]2(C(=O)N3CCN(C)CC3)CC[C@]3(C)[C@H](CC[C@@H]4[C@@]5(C)C/C(=C/c6ccc(C(F)(F)F)cc6)C(=O)C(C)(C)[C@@H]5CC[C@]43C)[C@@H]12`, the growth was 94.1%.

Consider `CCCCCCCC/C=C\CCCCCCCCOc1ccccc1CC(=O)NCC[N+]1(C)CCCC1`, for which the growth is 2.25% (active).

As to `COc1cc(/C=C2\CN(C)C/C(=C\c3cc(CN4CCCC4)c(O)c(OC)c3)C2=O)cc(CN2CCCC2)c1O`, the growth was 43.3%.

With `COC(=O)c1c2c(c(C)[n+]([O-])c1C)C(=O)C=C(NCc1ccc(OC)cc1)C2=O`, the growth is -30.5% (active).

Consider `O=C1COCCN1c1ccc(NCc2cn(Cc3ccc(F)cc3)c3ccccc23)cc1`, for which the growth is 86.9%.

With `CC(C)(C)c1ccc(/C=C/C(=O)Nc2ccc(O)cc2)cc1`, the growth was -12.6% (active).

For `CC(C)C/C(=N\NC(=O)c1ccncc1)c1cc(Cl)ccc1O`, the growth is -32.3% (active).

For the compound `C=CCc1cc(Cl)cc2c(OC(C)=O)c(C(C)=O)c(-c3ccccc3)nc12`, the growth was 107%.

In the case of `CN(C)CCCC1(c2ccc(F)cc2)OCc2cc(-c3cc4ccccc4s3)ccc21` (stereo not given), the growth is 22.3%.

In the case of `Cn1cnc2c(F)c(Nc3ccc(Br)cc3Cl)c(C(=O)NOCCO)cc21`, the growth is 24.5%.

`CCCCOc1nc2ccc(C)cc2cc1/C=C/C(=O)/C=C(O)/C=C/c1cc2cc(C)ccc2nc1OCCCC`: the growth is 99%.

As to `CCOC(=O)N1C/C(=C/c2ccc(F)cc2)C(=O)/C(=C/c2ccc(F)cc2)C1`, the growth was 4.58% (active).

Consider `O=C(OCCCCOC(=O)n1cnc2ccccc21)n1cnc2ccccc21`, for which the growth was 104%.

On to `CNCCNc1nc2ccccc2c2c(=O)c3cc(OC)ccc3sc12`, for which the growth is -52.9% (active).

For the compound `Cc1cc(-c2nnc(/C=C/c3ccc4c(c3)OCO4)o2)n[nH]1`, the growth was 10.6%.

Turning to `CCN1C(=O)N(CC)C2C1NC(=S)N2/N=C/C=C/c1ccccc1OC` (stereo not given), the growth is -20.8% (active).
